Test in all cases: NCI-60 one-dose screen, 48 h (100 = growth as untreated, 0 = no growth, -100 = all killed)
Holding throughout (conditions): 10 µM unless noted

The subject of test [1] is DU-145 prostate.
Test [2] relates to K-562 leukemia.
Test [3] relates to MALME-3M melanoma.
In test [4] the test system is MDA-MB-231 breast.
The test system of test [5] is RXF 393 renal.
Test [6] has as its system SF-268 CNS.
The subject of test [7] is SF-295 CNS.
The subject of test [8] is SF-539 CNS.
Test [9] relates to UACC-257 melanoma.
For test [10], the system named is M14 melanoma.

This is part of a sample that, as a whole, favours compounds with a hit. Of some 83,000 tested, about 20% had one in any assay.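 The test compound was applied at a single concentration to cells in 96-well plates for 48 hours, and percent growth was recorded.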 Unmarked numbers belong to inactive results. Active and inactive are the calls of the source. Rule for the calls: active = growth percent below 10; inactive = the rest.

With `COC(=O)[C@@H](C)C[C@H](Cc1ccccc1)NC(=O)c1nc([C@@H](C[C@H](C(C)C)N(C)C(=O)[C@@H](NC(=O)[C@H]2CCCCN2C)C(C)C)OC(C)=O)sc1C`, the growth was 5.34% (active) in [1]; 8.3% (active) in test [2]; 54% in test [3]; -11.6% (active) in test [4]; 44.4% in test [5]; 17.6% in test [6]. Moreover, the growth is 15.4% in [7], -16.5% (active) in test [8], 59.9% in test [9] and -43.4% (active) in test [10].

As to `C=CC12CCN(CC1)C(C(O)c1ccnc3ccc(OC)cc13)C2` (stereo not given), the growth in [1] was 107%; in test [2], 17.6%; in test [3], 26.2%; in test [4], 51.2%; in test [5], 45.9%; in test [6], 83.7%. The growth in test [7] was 72.3%; in test [8] it was 89.8%; in test [9], 52.4%; in test [10], 72.3%.

In the case of `CC(C)[C@]12O[C@H]1[C@@H]1O[C@]13[C@]1(O[C@H]1C[C@H]1c4c(C(=O)c5ccccc5)oc(OC(=O)c5ccccc5)c4CC[C@@]13C)[C@@H]2O`, the growth in [1] was 0.787% (active); in test [2], -12.5% (active); in test [3] it was -59.1% (active); in [4], 34.3%; in test [5] it was -81.1% (active); in [6], -20.7% (active). Further, the growth in [7] was 8.47% (active); in test [8] it was -40.6% (active); in [9] it was -25.5% (active); in test [10] it was -73.7% (active).

`CC(=O)[O][Hg][O]C(C)=O`: the growth in test [1] was 94.8%; in [2], 29.7%; in test [3] it was 54.3%; in test [4] it was 110%; in test [5], 98.2%; in [6], 96.6%. The growth was 90.3% in test [7], 108% in test [8], 90.8% in [9] and 88.3% in test [10].

Regarding `COc1ccc(C2=CC(c3ccc(OC)c(OC)c3)c3c(c4ccccc4oc3=O)O2)cc1OC` (stereo not given), the growth in [1] was 9.25% (active); in [2], 1.17% (active); in test [3] it was 75.3%; in [4], 27.8%; in test [5], 33.2%; in [6], 38.7%. Moreover, the growth in test [7] was -54.4% (active); in test [8] it was -17.8% (active); in [9] it was 66.9%; in test [10] it was 12.9%.

As for `CC1=C(CCCOC(=O)CN)C2=C(C)C3(CC3)[C@@](C)(O)C(=O)C2=C1`, the growth in test [1] was 17%; in test [2], 90.2%; in test [3], 114%; in [4], 95.2%; in [5], -16.4% (active); in [6] it was 48.7%. The growth in test [7] was 86.8%; in test [8], 94%; in test [9], 86%; in test [10], 73.8%.

Turning to `Cc1cc(N(CCCl)CCCl)ccc1C=Nc1ccccc1-c1ccccc1`, the growth was 61.2% in test [1]; 85% in test [2]; 77.1% in [3]; 94.4% in [4]; 45.5% in [5]; 62.8% in [6]. The growth was 27.2% in test [7], 61.7% in test [8], 55.3% in [9] and 75.8% in test [10].

On to `O=C1C2CC=CCC2C(=O)N1SC(Cl)(Cl)Cl` (stereo not given), for which the growth is 109% in [1]; 45.1% in test [2]; 81.8% in [3]; 103% in test [4]; 63.6% in test [5]; 104% in [6]. The growth is 134% in [7], 91.3% in [8], 105% in [9] and 92.1% in test [10].

`CC(=O)O[C@H]1C(=O)[C@@]2(C)[C@H]([C@H](OC(=O)c3ccccc3)[C@]3(O)C[C@H](OC(=O)[C@H](OC(=O)OC[C@H]4COC(C)(C)O4)[C@@H](NC(=O)c4ccccc4)c4ccccc4)C(C)=C1C3(C)C)[C@]1(OC(C)=O)CO[C@@H]1C[C@@H]2O`: the growth is 5.18% (active) in test [1]; 11.6% in [2]; 27.2% in test [3]; -4.56% (active) in test [4]; -7.11% (active) in test [5]; 29.7% in test [6]. Moreover, the growth in test [7] was -6.58% (active); in test [8], -13.3% (active); in test [9], 48.3%; in test [10] it was -19% (active).

Consider `COC(=O)[C@]12CCC(C)(C)C[C@H]1[C@H]1C(=O)C[C@@H]3[C@@]4(C)C[C@@]5(CC(C)(C)[C@@H]4CC[C@@]3(C)[C@]1(C)CC2)OO[C@@](C)(C(F)(F)F)O5`, for which the growth in [1] was 107%; in [2], 88.3%; in test [3] it was 108%; in test [4] it was 94.8%; in [5], 95.3%; in test [6] it was 93.1%. The growth is 95.7% in test [7], 101% in test [8], 102% in [9] and 99.2% in test [10].

For the compound `O=C(CC1(O)C(=O)N(Cc2ccccc2)c2ccc(F)cc21)c1ccc(C(=O)NCC2CCC3(CC2)OOC2(CCCCC2)OO3)cc1` (stereo not given), the growth in [1] is -94.3% (active); in [2], -42.7% (active); in [3], -69.2% (active); in test [4], -74% (active); in test [5], -80.4% (active); in test [6], -60.3% (active). For the same compound, the growth is -14.1% (active) in test [7], -84.8% (active) in test [8], -2.89% (active) in test [9] and 15.3% in [10].

As for `Cc1c(NS(=O)(=O)c2ccccc2)ccc([N+](=O)[O-])c1Cl`, the growth in test [1] is 94%; in test [2], 74.4%; in test [3], 35.3%; in test [4], 84.8%; in test [5] it was 77%; in test [6], 75.9%. Further, the growth is 31% in [7], 67.4% in test [8], 59.5% in test [9] and 70.4% in test [10].

`COC(=O)CCc1c[nH]c2ccc(N(CCCl)CCCl)cc12`: the growth in [1] was 33.3%; in test [2] it was 70.7%; in [3], 71%; in test [4] it was 121%; in test [5], 46.8%; in test [6] it was 40.6%. In addition, the growth is 32.9% in test [7], 23.2% in test [8], 85.9% in test [9] and 45.4% in test [10].
